# Reference: PubChem BioAssay (NCI)
# The panel holds about 79,000 compounds, 15% with a hit somewhere; the sample as a whole holds those more often. Activity calls are given as the source filed them. No stated cut-off is given here; in the data, active means growth inhibition above about 70%; inactive means the rest. Residues, ends and D or L forms follow the SMILES beside them. *: point of attachment. Fmoc = O=C(OCC1c2ccccc2-c2ccccc21)*; Boc = CC(C)(C)OC(=O)*
# Experiment: NCI Yeast Anticancer Drug Screen. Data for the CLN2oe strain (AID 163);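 further: 0% = growth of vehicle-only control cultures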
# Details: S. cerevisiae CLN2oe strain, at 1.2 µM, hits give high values
# In short: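 Here, growth inhibition in a cell-cycle-altered yeast strain after compound exposure was quantified against vehicle control growth.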
row,SMILES,growth inhibition
1,CC(C)C(=O)CC(Sc1ccc(N)cc1)c1ccccc1 (centres undefined),-2% (inactive)
2,CC(C)OP(=O)(OC(C)C)/C(Cl)=N/Nc1ccc([N+](=O)[O-])cc1,18% (inactive)
3,O=[N+]([O-])c1cc(Cl)ccc1S(=O)(=O)c1ccc(Cl)cc1[N+](=O)[O-],-2% (inactive)
4,CCCCCCNCCCNc1c2cc(OC)ccc2nc2cccc([N+](=O)[O-])c12,-8% (inactive)
5,N#CCC(=O)N/N=C(\c1ccccc1)C(c1ccccc1)C1(O)C(=O)Nc2c(Cl)ccc(Cl)c21 (centres undefined),-1% (inactive)
6,CN(C)CCNCCCNc1c2ccccc2nc2cccc([N+](=O)[O-])c12,-2% (inactive)
7,CCC[CH2][Ge]([CH2]CCC)([CH2]CCC)[O]C(=O)C(O)c1ccccc1 (centres undefined),-3% (inactive)
8,COc1ccc(-c2cc(-c3cc(C)cc(Cl)c3O)nc3[nH]c(=S)[nH]c(=S)c23)cc1,-2% (inactive)
9,O=[N+]([O-])c1ccc(/C=C\c2ccc3c(c2)OCO3)c([N+](=O)[O-])c1,-2% (inactive)
10,O=C1c2ccccc2N2OC3(N4CCCC4)CCCCC3C12c1ccccc1 (centres undefined),-9% (inactive)
11,Cc1oc2ccccc2c(=O)c1Cn1nnc2ccccc21,0% (inactive)
12,CC1(C)OC(=O)C(=Cc2ccc([N+](=O)[O-])s2)C(=O)O1,14% (inactive)
13,CCN(CC)CCCNc1ccc([N+](=O)[O-])c2nc3ccc(OC)cc3c(NCCCN(CC)CC)c12,-10% (inactive)
14,COc1cccc(/C=C2\S/C(=N/Nc3nc(-c4ccc([N+](=O)[O-])cc4)cs3)NC2=O)c1O,6% (inactive)
15,C1=CCN([B-](c2ccccc2)[C+]2CCCCC2)C=C1,-6% (inactive)
16,O=[N+]([O-])c1cc[n+]([O-])c(Cl)c1,-6% (inactive)
17,CCCNC(=O)OCc1c(COC(=O)NCCC)c(-c2ccc(Cl)c(Cl)c2)n2c1CCC2,0% (inactive)

row,SMILES,growth inhibition
1,CC1(C)CC(=O)C(C(=O)Nc2cccs2)=C(O)C1,15% (inactive)
2,O=C(NO)c1coc2ccccc2c1=O,1% (inactive)
3,COc1ccc(C(C)c2cc3c(cc2OCC(C)=O)OCO3)cc1 (centres undefined),-4% (inactive)
4,CCS(=O)(=O)Nc1ccc(Nc2c3ccccc3nc3ccccc23)c(OC)c1,-8% (inactive)
5,O=S(=O)(c1ccccc1)N1CN2CN(C1)CN(S(=O)(=O)c1ccccc1)C2,1% (inactive)
6,CC1=NN(C(=O)c2ccccc2O)C(=O)/C1=C/c1ccco1,6% (inactive)
7,O=C1C=C(Br)C(=O)c2ccccc21,5% (inactive)
8,C[N+](C)([O-])CCCNc1c2ccccc2nc2cccc([N+](=O)[O-])c12,-2% (inactive)
9,Cc1cccc2c(NCCCN(C)C)c3c([N+](=O)[O-])ccc(C)c3nc12,-2% (inactive)
10,OC1(c2ccccc2)C2CC=CC2C1(c1ccccc1)c1ccccc1 (centres undefined),2% (inactive)
11,C[n+]1c(-c2ccc(/C=N/NC(=O)c3ccc(C(=O)N/N=C/c4ccc(-c5cn6ccccc6[n+]5C)cc4)cc3)cc2)cn2ccccc21,-2% (inactive)
12,CCN(CC)CCC(=O)Nc1ccc2sc3ccccc3c(=O)c2n1,0% (inactive)
13,O=[N+]([O-])c1ccc2nc(=S)[nH]n2c1,-2% (inactive)
14,O=C(c1ccccc1)[C@H]1Nc2ccc(Cl)cc2[C@H]2OCCC[C@@H]12,-14% (inactive)
15,COc1cc([N+](=O)[O-])c2ncccc2c1Br,-11% (inactive)
16,O=S(=O)(c1cccc(C(F)(F)F)c1)N1c2ccccc2-n2cccc2C1c1cccnc1 (centres undefined),-16% (inactive)
17,CC(C)(C)OC(=O)NCCCCC(NC(=O)C(Cc1c[nH]c2ccccc12)NC(=O)OCC1c2ccccc2-c2ccccc21)C(=O)O (centres undefined) (Fmoc-Trp-Lys(Boc)-OH; configuration not given here),4% (inactive)
